Measured values taken from PubChem BioAssay (NCATS).
Results filed as inconclusive are left out. Active and inactive are the calls of the source. Calls come from the whole dose curve; as a rule, active = well fitted curve in the direction sought with a large enough effect; inconclusive = small, poorly fitted or top-dose-only effect, or another doubt; inactive = no such curve, though single readings can be large; an effect the other way counts as inactive or inconclusive.

Legend:
[1] = tested on: CRL-7250; experiment: Cytotoxic Profiling of Annotated Libraries Using Quantitative High-Throughput Screening (AID 1296008); conditions: Five cell lines viability, CellTiter-Glo ATP luminescence, 48-72 h; max response: stronger effect = lower value; note: nearly all actives have a fitted effect of over 60% in size; for max response: % is set by controls: 0 for no effect and ±100 for the full control effect
How it was run: (§1)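 Cytotoxicity was measured as CellTiter-Glo ATP luminescence, read after 10 min at room temperature. Compound treatment of the cells lasted 48 or 72 hr at 37 degrees Celsius in a qHTS format.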

[2] = tested on: HEK293; experiment: as above; conditions: Five cell lines viability, CellTiter-Glo ATP luminescence, 48-72 h; max response: stronger effect = lower value
How it was run: as §1

[3] = tested on: HaCat; experiment: as above; conditions: Five cell lines viability, CellTiter-Glo ATP luminescence, 48-72 h; max response: stronger effect = lower value
How it was run: as §1

[4] = tested on: KB-3-1; experiment: as above; conditions: Five cell lines viability, CellTiter-Glo ATP luminescence, 48-72 h; max response: stronger effect = lower value
How it was run: as §1

[5] = tested on: NIH3T3; experiment: as above; conditions: Five cell lines viability, CellTiter-Glo ATP luminescence, 48-72 h; max response: stronger effect = lower value
How it was run: as §1

[6] = tested on: HACAT; experiment: qHTS assay to identify novel small-molecules to repurpose for Merkel cell carcinoma treatment (AID 1296009); conditions: MCC and control cell lines, CellTiter-Glo viability, 72 h; at 44.8 µM (top of the series) unless noted; note: nearly all actives have a fitted effect of over 60% in size
How it was run: (§2)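 72 hr, 37 degree celsius; NPC 8-pt / MIPE 11-pt dose response; compound pinned in DMSO; CellTiter-Glo, 10 min RT, luminescence; normalized to no-cell and DMSO controls.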

[7] = tested on: NIH3T3; experiment: as above; conditions: MCC and control cell lines, CellTiter-Glo viability, 72 h; at 44.8 µM (top of the series) unless noted
How it was run: as §2

[8] = tested on: C33A; experiment: Primary qHTS to identify gynecologic anti-cancer compounds using libraries of approved drugs and bioactive compounds (AID 1345084); conditions: Gynecologic cancer cell panel viability, ATPlite luminescence, 48 h; series mostly up to 57.5 µM; note: % is set by controls: 0 for no effect and ±100 for the full control effect; nearly all actives have a fitted effect of over 55% in size
How it was run: (§3)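 48 h compound exposure at 37 C, 5% CO2; five-point qHTS. ATPlite luminescence readout of cell ATP.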

[9] = tested on: CAOV3; experiment: as above; conditions: Gynecologic cancer cell panel viability, ATPlite luminescence, 48 h; series mostly up to 57.5 µM
How it was run: as §3

[10] = tested on: CASKI; experiment: as above; conditions: Gynecologic cancer cell panel viability, ATPlite luminescence, 48 h; series mostly up to 57.5 µM
How it was run: as §3

[11] = tested on: Es-2; experiment: as above; conditions: Gynecologic cancer cell panel viability, ATPlite luminescence, 48 h; series mostly up to 57.5 µM
How it was run: as §3

[12] = tested on: HeLa; experiment: as above; conditions: Gynecologic cancer cell panel viability, ATPlite luminescence, 48 h; series mostly up to 57.5 µM
How it was run: as §3

[13] = tested on: Hek293T; experiment: as above; conditions: Gynecologic cancer cell panel viability, ATPlite luminescence, 48 h, control line for the selectivity index; series mostly up to 57.5 µM
How it was run: as §3

[14] = tested on: JEG-3; experiment: as above; conditions: Gynecologic cancer cell panel viability, ATPlite luminescence, 48 h; series mostly up to 57.5 µM
How it was run: as §3

[15] = tested on: OV90; experiment: as above; conditions: Gynecologic cancer cell panel viability, ATPlite luminescence, 48 h; series mostly up to 57.5 µM
How it was run: as §3

[16] = tested on: PA-1; experiment: as above; conditions: Gynecologic cancer cell panel viability, ATPlite luminescence, 48 h; series mostly up to 57.5 µM
How it was run: as §3

C/C=C1/[C@H](O[C@@H]2O[C@H](CO)[C@@H](O)[C@H](O)[C@H]2O)OC=C(C(=O)OC)[C@H]1CC(=O)OCCc1ccc(O)c(O)c1
inactive: max response [1] -12.9% | max response [2] -8.69% | outcome [3] | max response [4] 4.42% | outcome [5] | outcome [6] inactive [at 17.4 µM] | outcome [7] inactive [at 17.4 µM] | Potency [8] | Potency [9] | outcome [10] | Potency [11] | Potency [12] | Potency [13] | Potency [14] | Potency [15] | Potency [16]

CC(C)=CCC/C(C)=C/CO[C@@H]1O[C@H](CO[C@@H]2O[C@@H](CO)[C@H](O)[C@H]2O)[C@@H](O)[C@H](O)[C@H]1O
inactive: max response [1] -10.8% | max response [2] -7.37% | outcome [3] | outcome [4] | outcome [5] | outcome [6] inactive [at 17.4 µM] | outcome [7] inactive [at 17.4 µM] | Potency [8] | Potency [9] | outcome [10] | Potency [11] | Potency [12] | Potency [13] | Potency [14] | Potency [15] | Potency [16]

COc1cc(O)c2c(c1Cl)CC(C)OC2=O (stereo unspecified)
inactive: outcome [1] | max response [2] -0.0766% | outcome [3] | max response [4] 3.15% | outcome [5] | outcome [6] | outcome [7] | Potency [8] | Potency [9] | outcome [10] | Potency [11] | Potency [12] | Potency [13] | Potency [14] | Potency [15] | Potency [16]

CC(=O)OC1C(CO)OC(O[C@H]2[C@H](OC(=O)[C@]34CCC(C)(C)C[C@H]3C3=CCC5[C@@]6(C)CC[C@H](O[C@@H]7O[C@H](C(=O)O)[C@@H](O)[C@H](O[C@@H]8OC[C@@H](O)[C@H](O)[C@H]8O)[C@H]7O[C@@H]7O[C@H](CO)[C@H](O)[C@H](O)[C@H]7O)[C@@](C)(C=O)C6CC[C@@]5(C)[C@]3(C)C[C@H]4O)O[C@H](C)[C@H](OC3OC(C)C(OC4OCC(O)C(O)C4O)C(O)C3O)[C@@H]2O)C(O)C1O (stereo partly specified)
inactive: max response [1] -0.582% | max response [2] -1.35% | outcome [3] | outcome [4] | outcome [5] | outcome [6] inactive [at 9.27 µM] | outcome [7] inactive [at 9.27 µM] | activity change, negative = cytotoxicity [8] 12.2% [at 6.55 µM] | activity change, negative = cytotoxicity [9] -15% [at 6.55 µM] | activity change, negative = cytotoxicity [10] 7.74% [at 6.55 µM] | activity change, negative = cytotoxicity [11] -0.286% [at 6.55 µM] | activity change, negative = cytotoxicity [12] -1.51% [at 6.55 µM] | activity change, negative = cytotoxicity [13] 1.03% [at 6.55 µM] | activity change, negative = cytotoxicity [14] 3.7% [at 6.55 µM] | activity change, negative = cytotoxicity [15] -0.616% [at 6.55 µM] | activity change, negative = cytotoxicity [16] 13.7% [at 6.55 µM]

O=C(O)CC/C=C\C[C@H]1CO[C@@H](c2ccccc2Cl)O[C@H]1c1ccccc1O
inactive: max response [1] 3.51% | max response [2] -2.35% | outcome [3] | max response [4] 3.23% | outcome [5] | outcome [6] | outcome [7] | Potency [8] | Potency [9] | outcome [10] | Potency [11] | Potency [12] | Potency [13] | Potency [14] | Potency [15] | Potency [16]

Cc1ccc(Nc2nnc(-c3ccc([N+](=O)[O-])cc3)o2)cc1Cl
inactive: outcome [1] | max response [2] -16.7% | outcome [3] | max response [4] -2.92% | outcome [5] | outcome [6] | outcome [7] | Potency [8] | Potency [9] | outcome [10] | Potency [11] | Potency [12] | Potency [13] | Potency [14] | Potency [15] | Potency [16]

C=C(C)[C@@]1(O)C[C@@]2(C)C(=CC1=O)CC[C@@H](O)[C@@H]2C
inactive: max response [1] 3.28% | max response [2] 4.61% | outcome [3] | max response [4] -1.96% | outcome [5] | outcome [6] | outcome [7] | Potency [8] | Potency [9] | outcome [10] | Potency [11] | Potency [12] | Potency [13] | Potency [14] | Potency [15] | Potency [16]

C/C=C1/CC2C(=O)Nc3cc(O)c(OC)cc3C(=O)N2C1 (stereo unspecified)
inactive: max response [1] -13.4% | max response [2] 2.7% | outcome [3] | max response [4] 9.54% | outcome [5] | outcome [6] | outcome [7] | Potency [8] | Potency [9] | outcome [10] | Potency [11] | Potency [12] | Potency [13] | Potency [14] | Potency [15] | Potency [16]

C=C1C(O)C(O)C2(CC3C(C)=CCC4C(C)(C(=O)O)CCCC34C)OC2C1O (stereo unspecified)
inactive: max response [1] -4.59% | max response [2] 1.46% | outcome [3] | max response [4] 2.87% | outcome [5] | outcome [6] | outcome [7] | Potency [8] | Potency [9] | outcome [10] | Potency [11] | Potency [12] | Potency [13] | Potency [14] | Potency [15] | Potency [16]

C[C@@H](NC(=O)c1cc(C(=O)N[C@@H](Cc2ccccc2)[C@H](O)CNC2CC2)cc(N(C)S(C)(=O)=O)c1)c1ccccc1
inactive: max response [1] 2.97% | max response [2] -6.18% | outcome [3] | max response [4] -1.48% | outcome [5] | outcome [6] | outcome [7] | Potency [8] | Potency [9] | outcome [10] | Potency [11] | Potency [12] | Potency [13] | Potency [14] | Potency [15] | Potency [16]

OC[C@@]1(O)CO[C@@H](OC[C@H]2O[C@@H](Oc3ccccc3)[C@H](O)[C@@H](O)[C@@H]2O)[C@@H]1O
inactive: outcome [1] | max response [2] -6.8% | outcome [3] | max response [4] 0.107% | outcome [5] | outcome [6] | outcome [7] | Potency [8] | Potency [9] | outcome [10] | Potency [11] | Potency [12] | Potency [13] | Potency [14] | Potency [15] | Potency [16]
